Experimental data as given in ChEMBL document CHEMBL3988442, “University of Dundee, Small-Polar-MMV Screening Library” (2021).
Hit rate of the full screen: of about 53,000 compounds, about 900 (1.7%) showed an effect of 50% or more. The full list was thinned out, with strong results kept by preference.

The molecules below were run on Mycobacterium tuberculosis (assay: Cornell - Phenotypic assay to identify agents that inhibit growth of Mycobacterium tuberculosis). Details: 10 mM as filed; unlikely as a test dose.
Format: functional
Set-up: scale not given: direction of the effect not stated beside the values

Row | Compound | Percent Effect [%]
1 | CN1CCCN(c2nc(C3CCCC3)nc3c2cnn3C)CC1 | 65.73
2 | CC1c2cccn2CCN1C(=O)CCc1nc(C2CC2)no1 (stereo not drawn) | 7.661
3 | COc1ccc(Cl)cc1CCNC(=O)NCc1ncnn1C | 19.31
4 | COc1ncc(-c2cc(NCCN(C)C)nc3[nH]ccc23)c(OC)n1 | -22.77
5 | CSc1ccc(C)c(C(=O)Nc2c(C(N)=O)n[nH]c2C)c1 | -17.81
6 | CS(=O)(=O)NCCCNC(=O)c1cnc(-c2ccsc2)s1 | -10.19
7 | COc1ncc(-c2c(C#N)c(N)nc3c2CCc2[nH]ccc2-3)cn1 | 19.25
8 | CC1(C(N)=O)CN(S(=O)(=O)c2cccc(F)c2)CCO1 (stereo not drawn) | -8.727
9 | O=C(NCc1ccc(F)cc1)N1CCC(C2OCCO2)CC1 | 9.763
10 | Br.Cc1cccc(N(CC(=O)c2ccccc2)C2=NCCCCC2)c1 | 13.79
11 | COCc1nc2cc(NCc3ccc(C)o3)ccc2o1 | 107.3
12 | Cc1cc(C(=O)CN2CCN(c3nccs3)CC2)c(C)n1C1CC1 | 7.889
13 | COCc1nc2cc(NCc3cc[nH]n3)ccc2o1 | 106.8
14 | CCn1nc(C)c(C(=O)NCc2csc(C3CC3)n2)c1C | 69.61
15 | CC(C)c1noc(C[S+]([O-])CC(=O)Nc2cc(F)ccc2F)n1 (stereo not drawn) | 57.68
16 | CCC1CN(CCCNS(C)(=O)=O)c2ccccc2O1 (stereo not drawn) | 99.54
17 | Cc1ccc(C(=O)NCc2ccnc(C3CCCOC3)n2)s1 (stereo not drawn) | 2.557
18 | COCCN1C(=O)CO[C@H]2CN(Cc3cccc(OC)c3F)C[C@@H]21 | -23.69
19 | O=C(CCN1CCCC1)N1CC[C@@H](c2ccc3ccccc3c2)[C@H](O)C1 | 59.79
20 | CCC(CN1CCCC1)n1cncc1-c1cnn(-c2ccccc2)c1.Cl (stereo not drawn) | 55.09
21 | Cc1cc(C(=O)Nc2n[nH]c(C3CC3)n2)c2c(C)nn(C)c2n1 | 11.85
22 | Cc1noc(Cl)c1CCC(=O)N1CCCCC1Cn1cccn1 (stereo not drawn) | -3.884
23 | CC(Cn1cccn1)NCc1nc(-c2ccc3c(c2)OCO3)no1 (stereo not drawn) | 3.313
24 | Cc1cc(CN2CCN(CC3CC3)[C@@H]3CS(=O)(=O)C[C@@H]32)cc(C)c1O | 106.4
25 | O[C@@H]1CN(c2nc3ccccc3s2)CC[C@H]1c1ccc2c(c1)OCO2 | 18.1
26 | Cc1nnc2ccc(N3CCC4(CCOC4)C3)nn12 (stereo not drawn) | 16.18

Row | Compound | Percent Effect [%]
27 | COC(=O)COn1c(SC(C)C)nc2ccccc2c1=O | 75.74
28 | CCCN(C(=O)c1cccnc1)c1nc2c(s1)CCc1c-2cnn1C | 30.71
29 | CC(=O)c1ccc(N2CCCC(CO)(Cc3ccccc3C)C2)nc1 (stereo not drawn) | 13.02
30 | O=C(O)C(F)(F)F.O=C1Nc2ccccc2C12CCN(Cc1cccs1)CC2 | 50.44
31 | CN1CCCc2cc(-c3cncn3CC(=O)NC(C)(C)C)ccc21.Cl | 13.27
32 | Fc1ccccc1CN1CCC[C@H](Cn2nnc(-c3cccs3)n2)C1 | 35.5
33 | NC(=O)c1ccc(C2CCCN2C(=O)CCc2nc3ccccc3s2)s1 (stereo not drawn) | -11.96
34 | O=C(N1CCOCC1)N1CCc2ncc(CN3CCCCC3)n2CC1.O=C(O)C(F)(F)F | 15.78
35 | N[C@H]1CC[C@@H](n2cc(C(=O)NC3COc4ccccc43)nn2)CC1 (stereo partly drawn) | 8.791
36 | COc1cc(F)c(S(=O)(=O)Nc2cnc(O)cc2C)cc1OC | 3.766
37 | CCCc1nc(N2CCSCC2)c2c(n1)c(C)nn2CC | 16.49
38 | Cc1cc(CC(C)Nc2nc(-c3cccnc3)nc3c2CNC3)[nH]n1 (stereo not drawn) | -19.02
39 | CCC(CN1CCOCC1)n1cncc1-c1ccc2c(c1)CCCN2C.Cl (stereo not drawn) | 15.31
40 | O=c1[nH]c(CN2CCN(CC(F)(F)F)CC2)nc2ccccc12 | 9.356
41 | CCCc1nc(NC2(COC)CCCC2)c2cnn(C)c2n1 | 21.48
42 | Cc1ccc([C@]2(O)CC[C@H]3CN(Cc4cccc(Cl)c4Cl)C[C@H]32)nc1.O=C(O)CC(O)(CC(=O)O)C(=O)O | 69.29
43 | Cc1nc[nH]c1CN1CCN(C(=O)C2(C)CC2)[C@H]2CS(=O)(=O)C[C@H]21 | 10.63
44 | CCCN1C[C@H]2CC[C@@H]1CN(Cc1ccc(Cn3cccn3)cc1)C2 | -2.42
45 | Cc1cc(C)n2c(CNCc3ccc(OC(F)F)cc3)cnc2n1 | -7.615
46 | CN(C)CCCNCCC(Cc1ccccc1)C1CCOC(C)(C)C1.O=C(O)C(=O)O (stereo not drawn) | 18.5
47 | Cc1ccc(C2(CN3CCN(Cc4cn(C)nc4C)CC3)CC2)cc1.Cl | 56.88
48 | Cc1cccc(CN2Cc3ccnn3CC(COCC3CC3)C2)n1.O=C(O)C(F)(F)F (stereo not drawn) | 10.51
49 | Br.O=C(CN(C1=NCCCC1)c1ccccc1)c1ccc2c(c1)OCCO2 | 22.49
50 | Cn1ncc2c1NC(=O)CC2c1cc(Cl)ccc1F (stereo not drawn) | 13.85
51 | CCc1nc(CN(C)C(=O)c2cc(CN(CC)CC)c(CC)o2)no1 | 11.36
52 | Cc1cc(CN2CCN(S(=O)(=O)c3c(C)c(Cl)cc(C)c3Cl)CC2)on1 | 15.46

Row | Compound | Percent Effect [%]
53 | CC(NC(=O)N1CCN(c2cccs2)CC1)c1ccc(C#N)cc1 (stereo not drawn) | 66.35
54 | CC(C)N(C(=O)Cn1nc2n(c1=O)CCCCC2)C1CCC1 | 0.8005
55 | O=C(N1CCCO1)[C@@]12CCO[C@@H]1CCN(Cc1ccccn1)C2.O=C(O)C(F)(F)F.O=C(O)C(F)(F)F | 16.34
56 | O=C(CCc1cccs1)N1CCCC1c1noc(C2CC2)n1 (stereo not drawn) | -0.7961
57 | Cc1nn(C)c(Cl)c1C1CCCN1C(=O)c1cnc[nH]1 (stereo not drawn) | 8.572
58 | CCc1nc(C(=O)N2CCN(C)CC2)nn1-c1ccccc1Cl | -21.83
59 | CCN(Cc1nc(C)no1)C(=O)C1CC(=O)N(Cc2ccccn2)C1 (stereo not drawn) | 0.6142
60 | Cl.O=C(c1ccnc(C2CCNCC2)c1)N1CCCC1 | -26.15
61 | COCC(=O)N1CCOC(c2cccc(-c3cncnc3)n2)C1 (stereo not drawn) | -11.99
62 | Cc1nc(NCCO)cc(C(C)Cn2nc(C)c(C)c2C)n1 (stereo not drawn) | -14.61
63 | CC1c2cccn2CCN1C(=O)CCc1nc(-c2ccccc2)no1 (stereo not drawn) | 50.68
64 | O=C1NCCN1C(CNS(=O)(=O)C1CC1)Cc1cccc(F)c1 (stereo not drawn) | 21.82
65 | CCOCC(=O)N1C[C@@H]2CC[C@H](Oc3ccccc3)[C@@H]2C1 | -14.06
66 | COCCCN(C)c1nc(-c2ccncc2)nc(C)c1C | 79.79
67 | O=C(O)C(F)(F)F.O=C(O)C(F)(F)F.OCCN1CC2(CCN(CC3CC3)CC2)c2ccccc21 | 53.69
68 | Cc1nn(CCCNC(=O)C2CCN(S(C)(=O)=O)CC2)cc1Cl | 12.8
69 | CN1CC(=O)N(c2ccsc2)CC12CCN(S(=O)(=O)c1ccccc1)C2.O=C(O)C(F)(F)F (stereo not drawn) | 4.283
70 | O=C(Cc1cccs1)N1CC[C@H]2[C@@H]1CCC(=O)N2c1cccnc1.O=C(O)C(F)(F)F | 4.016
71 | Cn1ccc(NC(=O)CN2CCN(C3CCCC3)C(=O)C2)n1 | 47.35
72 | CC(C)c1ccc(CN[C@@H]2COC[C@H]2c2ccc(F)cc2)cc1 | 38.02
73 | O=C(NCCCOCC1CCCO1)c1cccnc1N1CCOCC1 (stereo not drawn) | -37.06
74 | CCCS(=O)(=O)N1CCN(Cc2ccco2)CC1.O=C(O)C(=O)O | -8.655
75 | Cc1ccc(OCC(=O)Nc2cc(C(=O)O)cc(S(C)(=O)=O)c2)cc1C | 18.88
76 | COc1ccc(OC2CCN(c3ccncc3)CC2)cc1 | 27.59
77 | Cc1ccc(S(=O)(=O)Nc2ccc(-n3cccc3C(=O)O)c(C)c2)s1 | 77.19
78 | Cc1noc(C(C)Nc2ccc3c(c2)CCC3)n1 (stereo not drawn) | -0.4193

Row | Compound | Percent Effect [%]
79 | Cc1nc(C)n(C2CCCN(C(=O)Cc3ccc4c(c3)CCC4)C2)n1 (stereo not drawn) | 13.58
80 | Cn1ccc(-c2cc(C(=O)N3CCOCC3)c3ccccn23)n1 | -21.75
81 | Cn1cnnc1CN1CCC2(CCCN(C3CCCCC3)C2=O)C1 (stereo not drawn) | 8.326
82 | COCCC(=O)Nc1ccnn1-c1ccccc1 | -2.555
83 | CC(C)n1ccc(CN2CCN(c3cc(NC4CC4)nc(N)n3)CC2)c1 | 13.37
84 | Cc1cnc(N2C(=O)CSC2c2ccccc2)s1 (stereo not drawn) | 7.465
85 | CCN1C(=O)CC[C@@H]2N(C(=O)CCn3nccc3C)CCCC[C@@]21C | 10.33
86 | CC(NC(=O)OC(C)(C)C)c1nnc(S(=O)(=O)Cc2ccc(Cl)cc2)o1 (stereo not drawn) | 103.3
87 | CCOc1ccc(NC(=O)c2cc(C)c(C)o2)cc1CO | 22.28
88 | CC(=O)NCCNC(=O)Nc1ccc(Br)cc1C(C)C | -45.7
89 | COc1cccc2cc(CNCc3ccc(N4CCCC4)nc3)oc12 | -14.56
90 | CCNC(=O)C1(CC2CC(c3ccccc3OC)=NO2)CCOCC1 (stereo not drawn) | -45.09
91 | COC1CCN(C(=O)Cn2ccc3ccccc32)CC1 | 2.586
92 | O=c1c2cc3c(cc2nnn1Cc1cccc(F)c1)OCCO3 | -9.384
93 | NC(=O)N1CCC(C(=O)NC2CCc3nccn3C2)CC1 (stereo not drawn) | -11.45
94 | Cc1cc(O)cc(=O)n1CCCC(=O)Nc1n[nH]c2cccc(F)c12 | 103.9
95 | O=C(c1cc(Cn2ccc3ccccc32)[nH]n1)N1CCC[C@H]1CO | 36.89
96 | Cc1c(S(=O)(=O)NCC(C)C)cnn1C | -2.001
97 | O=C(O)C(F)(F)F.O=C([C@@H]1CCO[C@@H]2CCN(Cc3ccsc3)C[C@@H]21)N1CCCC1 | 13.31
98 | COc1ccc(Cl)cc1CCNC(=O)NCc1noc(C)n1 | 15.04
99 | CC[C@@H]1N(Cc2ccsc2)CCC[C@]12CCC(=O)N2CCOC.O=C(O)C(F)(F)F | 13.62
100 | Cc1ccc(N2N=C(C(=O)O)S(=O)(=O)c3cccnc32)cc1 | 51.3
101 | CCCn1c(C)c(CC(=O)N[C@H](C)C(=O)OC)c2c1CC(C)(C)CC2=O | 46.36
102 | COCCN1C(=O)[C@H]2CC[C@@H]1CN(Cc1nnc(C3CC3)o1)C2 | -7.325
103 | CCCc1cncnc1N1CCC(NCc2ccncc2)CC1 | -49.68
